Experiment [1] relates to ES2. The experiment can be described thus: cell viability relative to DMSO control (MTS) (fraction of DMSO control); higher = more viable cells / less growth inhibition. Conditions: 10 µM; 48 h. The method in brief:
(§1)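 Viability values are fractions of the vehicle-treated control. They come from an MTS assay run per the manufacturer's instructions on TOV-21G and ES2 clear cell carcinoma cells, seeded at 5000 cells per well in 96-well plates. Each compound of a 367-member […] library was added at 10 µM final after 24 h of growth, and the readout was taken after a further 48 h.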

In experiment [2] the test system is TOV-21G. The description is as above. Conditions: 10 µM; 48 h. The method in brief: as §1

Where a name gives a salt, the structure may show the parent alone. ± gives the standard deviation of the averaged measurements.

For the molecule `O=c1c(-c2ccc(O)cc2)coc2cc(O)cc(O)c12` [Genistein], the cell viability stood at 1.31 in experiment [1] and 0.988 in experiment [2].
As for `Cc1c(C)c2c(c(C)c1O)CCC(C)(COc1ccc(CC3SC(=O)NC3=O)cc1)O2` (stereo unspecified) [Troglitazone], the cell viability in experiment [1] turned out to be 0.835; in experiment [2], 1.26.
`N#C/C(=C\c1ccc2oc(=O)[nH]c2c1)C(=O)c1ccc(O)c(O)c1`: the cell viability in experiment [1] was 0.972; in experiment [2], 1.13.
Take `Nc1ncnc2nc(-c3ccc(N4CCOCC4)nc3)cc(-c3cccc(Br)c3)c12`: the cell viability in experiment [1] is 0.795; in experiment [2] it was 0.484.
On the same counts, the results for `NC(=O)c1cccc2cn(-c3ccc([C@@H]4CCCNC4)cc3)nc12` [MK-4827 (Niraparib)] are 0.61 and 0.783.
As to `CN(Cc1cnc2nc(N)nc(N)c2n1)c1ccc(C(=O)N[C@@H](CCC(=O)O)C(=O)O)cc1` [Methotrexate], the cell viability in experiment [1] was 1.16; in experiment [2], 0.872.
Take `N=C(N)NC(=O)c1nc(Cl)c(N)nc1N` [Amiloride]: the figures for the cell viability in experiment [1] and in experiment [2] were 1.16 and 1.24, respectively.
On the same counts, the results for `Fc1ccc(Cl)cc1-c1nc(Nc2ccncc2)c2nccnc2n1` are 0.645 and 1.08.
Turning to `CC(C)C[C@@H](C=O)NC(=O)[C@H](CC(C)C)NC(=O)[C@H](CC(C)C)NC(=O)OCc1ccccc1`, the cell viability came out at 0.298 in experiment [1] and 0.255 in experiment [2].
On the same counts, the results for `Cn1nnc2c(C(N)=O)ncn2c1=O` [temozolomide] are 1.2 and 1.12.
On the same counts, the results for `CO[C@@H]1[C@H](OC(=O)/C=C/C=C/C=C/C=C/C(=O)O)CC[C@]2(CO2)[C@H]1[C@@]1(C)O[C@@H]1CC=C(C)C` [Fumagillin] are 0.91 and 0.991.
On the same counts, the results for `COc1ccc(Cn2ccc3ccc(C(=O)NO)cc32)cc1` are 0.928 and 0.919.
On to `O=C(NCCCCCCNC(=O)ON=C1CCCCC1)ON=C1CCCCC1`, for which the cell viability is 1.3 in experiment [1] and 0.996 in experiment [2].
Consider `CCCCC[C@H](CC(=O)NO)C(=O)N[C@H](C(=O)N1CCC[C@H]1CO)C(C)C` [Actinonin], for which the cell viability in experiment [1] stood at 1; in experiment [2], 0.848.
For the molecule `CC(C)c1cc(/C=C(\C#N)C(=O)NCCCc2ccccc2)cc(C(C)C)c1O`, the values for the cell viability in experiment [1] and in experiment [2] were 1.3 ± 0.21 and 0.938 ± 0.063, respectively.
For `CC[C@H](C)C(=O)O[C@H]1C[C@@H](C)C=C2C=C[C@H](C)[C@H](CC[C@@H]3C[C@@H](O)CC(=O)O3)[C@H]21` [Lovastatin], the cell viability in experiment [1] stood at 0.595; in experiment [2], 0.792.
The matching figures for `Cc1nc2sccn2c(=O)c1CCN1CCC(=C(c2ccccc2)c2ccc(F)cc2)CC1`: 0.963 and 1.04.
The matching figures for `Cc1[nH]c(/C=C2\C(=O)Nc3ccc(S(=O)(=O)N(C)c4cccc(Cl)c4)cc32)c(C)c1C(=O)N1CCN(C)CC1`: 0.402 and 0.639.
`COc1ccc(OC)c2c(=S)c3ccccc3[nH]c12`: the cell viability in experiment [1] stood at 1.35; in experiment [2], 1.14.
On the same counts, the results for `Cc1cc([N+](=O)[O-])ccc1NS(=O)(=O)c1cc(Cl)ccc1Cl` are 0.894 and 1.14.
The matching figures for `C1=Cc2nc1cc1nc(c(-c3ccccc3)c3ccc(cc4ccc([nH]4)c2-c2ccccc2)[nH]3)C=C1`: 0.908 and 1.19.
With `CNCc1ccc(-c2[nH]c3cc(F)cc4c3c2CCNC4=O)cc1`, the cell viability in experiment [1] was determined as 0.686; in experiment [2], 0.746.
For `CCCOc1ccccc1-c1nc2[nH]nnc2c(=O)[nH]1` [Zaprinast], the cell viability in experiment [1] came to 0.909; in experiment [2], 1.03.
In the case of `O=C1NC(=O)c2c1c1c3ccccc3[nH]c1n1cncc21` [isogranulatimide], the cell viability in experiment [1] was found to be 1.12; in experiment [2], 1.47.
In the case of `Cn1c(=O)c2nc[nH]c2n(C)c1=O` [Theophylline], the cell viability in experiment [1] was 0.452; in experiment [2], 0.772.
On the same counts, the results for `Nc1[nH]nc2nnc(-c3c(-c4ccccc4)nn4ccccc34)cc12` [ERK inhibitor II] are 0.847 and 0.734.
The matching figures for `COC(=O)Nc1nc2cc(C(=O)c3cccs3)ccc2[nH]1` [Nocodazole]: 0.451 and 0.464.
`CC[n+]1c(/C=C/N(C)c2ccccc2)n(-c2ccccc2)c2ccc(-c3nc4ccccc4s3)cc21` [Akt Inhibitor IV]: the cell viability turned out to be 0.308 in experiment [1] and 0.218 in experiment [2].
The matching figures for `COc1cccc2c1C(=O)c1c(O)c3c(c(O)c1C2=O)C[C@@](O)(C(=O)CO)C[C@@H]3O[C@H]1C[C@H](N)[C@H](O)[C@H](C)O1` [Doxorubicin, HCl]: 0.312 and 0.403.
The matching figures for `O=c1cc(-c2ccccc2)oc2cc(O)c(O)c(O)c12` [Baicalein]: 0.916 and 0.821.
For `CCCCCCCCCCC[C@@H](C[C@@H]1OC(=O)[C@H]1CCCCCC)OC(=O)[C@H](CC(C)C)NC=O` [orlistat], the cell viability amounted to 1.08 in experiment [1] and 1.14 in experiment [2].
The matching figures for `CCOC(=O)C(C)(C)Oc1ccc(Cl)cc1` [Clofibrate]: 1.35 and 1.03.
The matching figures for `CCCCN1C(=O)C2Cc3c([nH]c4ccccc34)C(c3cccc(O)c3)N2C1=O` (stereo unspecified): 0.368 and 0.46.

These data come from the supplement of paper PMC12669797.
